In the library only some 5.4% were active in any assay of this set; here they are far more common.
IMPase Li cell – cell-permeable IMPase inhibitors with lithium potentiation; AID 1457; CHO-M1 cells, IP1 TR-FRET (IP-One), carbachol + lithium; 210,000 compounds, 0.35% hits; Potency, µM (doses to about 59.4 µM), most hits filed as inhibitors;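 also: IP1 builds up when IMPase is blocked and the TR-FRET signal falls; nearly all actives have a fitted effect of over 50% in size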
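CHO cells stably expressing M1 receptor (2000/well, cultured 16–30 h) treated 30 min at 37C with compound plus low lithium. Cytosolic IP1 by TR-FRET (665/620 ratio and 620 channel) after 10 min lysis; AC50 by Hill fit.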
ALOX12 inhib – inhibitors of human 12-lipoxygenase (ALOX12). P18054. Potency, µM (titrated, usually from 57.1 µM), actives largely listed as inhibitors. 150,000 compounds, 0.12% hits. purified 12-hLO, xylenol orange hydroperoxide absorbance. AID 1452; also: nearly all actives have a fitted effect of over 55% in size
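Lipoxygenase turnover measured by absorbance at 573 and 405 nm after Fe-XO development. Human 12hLO 150 nM, arachidonate 40 uM, pH 7.0 Hepes buffer with detergent; 15 min compound preincubation, 30 min reaction.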
HPGD block – HPGD (human) dehydrogenase inhibition | Potency, µM, actives largely listed as inhibitors | 150,000 compounds, 4.3% hits | purified HPGD, NADH fluorescence kinetic, PGE2 substrate | P15428; active = well fitted inhibition curve with a large enough effect, not every such curve was filed as active; inconclusive = small, poorly fitted or top-dose-only effect, or another doubt; inactive = no such curve, though single readings can be large or run the other way
Target sequence (P15428 whole entry, looked up): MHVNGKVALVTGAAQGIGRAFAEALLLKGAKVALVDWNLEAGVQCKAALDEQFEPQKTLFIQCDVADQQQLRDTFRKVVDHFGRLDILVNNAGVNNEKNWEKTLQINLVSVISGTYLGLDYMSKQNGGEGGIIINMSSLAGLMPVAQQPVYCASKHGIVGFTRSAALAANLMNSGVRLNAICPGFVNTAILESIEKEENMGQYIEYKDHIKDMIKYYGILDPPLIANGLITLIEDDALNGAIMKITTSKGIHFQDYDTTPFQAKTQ
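NADH formation kinetics: reaction with 30 uM PGE2 and 1 mM NAD+ (final), 20 nM enzyme, Tris-HCl pH 8 with Tween 20, after 15 min compound preincubation at room temperature. Fluorescence change, last versus first of five reads.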
PNC assembly inh – inhibitors of perinucleolar compartment assembly; PC3M PTB-GFP, PNC prevalence imaging, 16 h; stronger effect = lower value; activity change (PNC), negative = inhibition, % at 10 µM; 140,000 compounds, 3.1% hits; AID 2417;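 active = readout at or below -70, meaning at least 70% loss of cells showing the perinucleolar compartment, a nuclear body marking cancer cells; inconclusive = readout between -30 and a set limit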
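PC3M cells stably expressing PTB-GFP, 750–1000 cells/well, treated 16 h at 37 °C with compound (23 nl of library stock), in duplicate. After paraformaldehyde fixation and Hoechst stain, imaged at 20x; PNC prevalence scored by image analysis.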
IMPase cell inh – membrane-permeable compound that blocks inositol monophosphatase; P97697; 120,000 tested, under 10 active; inhibition (IP1 accumulation), % at 46.1 µM; CHO-M1 cells, IP1 accumulation, HTRF TR-FRET ratio; AID 901; active = well fitted curve in the direction sought with a large enough effect in the signal ratio, not every such curve was filed as active; inconclusive = small, poorly fitted or top-dose-only effect, or a change in a side signal; inactive = no such curve, though single readings can be large or run the other way; the % refers to the signal ratio;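 also: cells stimulated with carbachol in lithium chloride buffer; higher means more IMPase inhibition seen as more IP1 and lower FRET ratio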
Target sequence (P97697 whole entry, looked up): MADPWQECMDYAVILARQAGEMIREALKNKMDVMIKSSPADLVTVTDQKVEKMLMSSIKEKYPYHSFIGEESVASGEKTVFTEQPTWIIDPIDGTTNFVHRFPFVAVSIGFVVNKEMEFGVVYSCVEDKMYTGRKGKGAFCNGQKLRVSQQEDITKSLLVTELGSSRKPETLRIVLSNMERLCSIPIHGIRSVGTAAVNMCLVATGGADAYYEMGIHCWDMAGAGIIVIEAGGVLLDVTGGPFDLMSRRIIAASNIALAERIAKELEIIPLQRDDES
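Elevated IP1 in lysates lowers TR-FRET signal (665/620 ratio and 620 channel reported). Cells were CHO-M1, given carbachol (50 uM as added) plus 50mM LiCl, pH 7.4, 30 min, 37C; compounds titrated up to 46 uM; AC50 by Hill equation.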
ALOX15B inhib – 15-hLO-2 (ALOX15B) enzyme inhibition; 110,000 compounds, 0.56% hits; Potency, µM (highest dose often 57.1 µM), most hits filed as inhibitors; purified 15hLO-2, xylenol orange hydroperoxide absorbance; also: nearly all actives have a fitted effect of over 60% in size
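Screening format was qHTS against 50 nM purified 15hLO-2 in Hepes pH 7.5 with detergent. Activity follows hydroperoxide formation from 45 uM arachidonic acid, measured as 573:405 nm absorbance ratio of the ferric-xylenol orange complex.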
Each line names hits and unclear results; the compound was inactive in the other large screens. Unless noted, calls follow the shape of the dose curve; as a rule, active = well fitted curve in the direction sought with a large enough effect; inconclusive = small, poorly fitted or top-dose-only effect, or another doubt; inactive = no such curve, though single readings can be large; an effect the other way counts as inactive or inconclusive.

O=C(CCCN1C(=O)/C(=C/c2ccccc2Cl)SC1=S)Nc1ccccn1	HPGD block 16µM (no result: ALOX15B inhib)
COc1nc(C)ccc1-c1noc(-c2ccccn2)n1	HPGD block 22µM
N#C/C(=N\Nc1cccc(Cl)c1)C(=O)c1ccccc1	PNC assembly inh inconclusive
CCOC(=O)c1cc(C#N)c(SCC(=O)O)[nH]c1=O	none (no result: ALOX12 inhib, HPGD block, PNC assembly inh, IMPase cell inh, ALOX15B inhib)
O=[N+]([O-])c1ccc(Cl)c(CNc2ncnc3c2ncn3[C@@H]2CCCCO2)c1	HPGD block 3.5µM (no result: PNC assembly inh, IMPase cell inh)
COc1ccc(OC)c(NC(=O)Cn2cc(C(=O)c3cccs3)c3ccccc32)c1	none (no result: IMPase Li cell, ALOX12 inhib, HPGD block, PNC assembly inh, ALOX15B inhib)
Cc1cc(NC(=O)CCC2CCCC2)no1	PNC assembly inh inconclusive
CCOC(=O)C1CCCN(C(=O)c2cnn3c(C(F)(F)F)cc(-c4ccccc4)nc23)C1 (stereo not given)	HPGD block 25µM, IMPase cell inh inconclusive
CN(C)CC(O)Cn1c2ccc(Br)cc2c2cc(Br)ccc21 (stereo not given)	none (no result: ALOX12 inhib, HPGD block, PNC assembly inh, IMPase cell inh, ALOX15B inhib)
CCC(C)(C(=O)NC1CCCC1)N(Cc1cccs1)C(=O)Cc1cccs1 (stereo not given)	none
O=C(c1ccc(Cl)cc1)N1CCN(C(=O)c2ccco2)CC1	PNC assembly inh -100
CCNS(=O)(=O)c1cccc(C(=O)c2c(C)cc3ccccn23)c1	PNC assembly inh -90 (no result: IMPase cell inh, ALOX15B inhib)
C/C(N)=C(/C#N)C(=O)COC(=O)c1ccc(C)c(S(=O)(=O)N2CCCCC2)c1	HPGD block 12.6µM
COc1ccc2[nH]c(=O)c(CN(C(=O)c3cccnc3)c3ccccc3)cc2c1	HPGD block inconclusive
Cc1ccc(C)c(OCCn2cc(C(=O)c3cccs3)c3ccccc32)c1	none (no result: IMPase Li cell, ALOX12 inhib, HPGD block, PNC assembly inh, ALOX15B inhib)
COc1cccc(N=Nc2c(=O)[nH]n3c(=O)c4c([nH]c23)CCC4)c1	HPGD block 14µM (no result: IMPase cell inh, ALOX15B inhib)
CC(=O)OCCCNc1cc(SCc2ccco2)c2nonc2c1[N+](=O)[O-]	HPGD block 7.94µM (no result: ALOX15B inhib)
CCC(=O)OCCNc1cc(Sc2nc3ccccc3s2)c2nonc2c1[N+](=O)[O-]	HPGD block 3.16µM, ALOX15B inhib inconclusive
Cc1nc2ccccn2c1C(=O)NN=C1CCCC1	none (no result: ALOX12 inhib, HPGD block, PNC assembly inh, IMPase cell inh, ALOX15B inhib)
CC1CCCCN1C(=O)c1cc(F)c(F)cc1Cl (stereo not given)	HPGD block 20µM, PNC assembly inh inconclusive
CCSC1=C(C#N)C2(CCCC2)C(C#N)=C(N)N1	HPGD block inconclusive, PNC assembly inh -81
Cc1cccc(NC(=O)CSc2nc3ccc(N4C(=O)c5ccccc5C4=O)cc3s2)c1C	ALOX15B inhib inconclusive
O=S(=O)(C/C(=C/CO)S(=O)(=O)c1ccccc1)c1ccccc1	PNC assembly inh -95
COc1ccccc1-n1c(SCC(=O)Nc2cccc3ccccc23)nc(O)cc1=O	none
CCc1ccc(OCC(=O)Nc2ccc(Cl)c(-c3nc4ncccc4o3)c2)cc1	none (no result: IMPase Li cell, ALOX12 inhib, HPGD block, PNC assembly inh, ALOX15B inhib)
Nc1ncnc2c1ncn2[C@@H]1O[C@H](COP(=O)(O)OP(=O)(O)OC[C@H]2OC(O)[C@H](O)[C@@H]2O)[C@@H](O)[C@H]1O (stereo not given in full)	none (no result: ALOX12 inhib, HPGD block, PNC assembly inh, IMPase cell inh, ALOX15B inhib)
CCC(CC)C(=O)Nc1cccc(C(=O)NCc2ccco2)c1	PNC assembly inh -115.3
CCOc1ccc(C2C(C(=O)c3ccco3)=C(O)C(=O)N2Cc2cccnc2)cc1 (stereo not given)	PNC assembly inh inconclusive
CC(=O)N1CCN(c2ccc(NCc3ccccc3)cc2)CC1	ALOX12 inhib inconclusive, ALOX15B inhib inconclusive
COc1ccc(S(=O)(=O)/N=C2/NC(=O)/C(=C\c3cc(OC)c(OC)cc3[N+](=O)[O-])S2)cc1	HPGD block 5µM
O=Nc1ccc2oc(=O)ccc2c1	HPGD block 16µM, ALOX15B inhib inconclusive (no result: PNC assembly inh)
COc1ccc(N2CC(O)=C(c3nc4ccccc4s3)C2=N)cc1	IMPase Li cell 14µM
CCN1C=C(C(=O)OC)C(c2cccc(C)c2)C(C(=O)OC)=C1	HPGD block inconclusive, PNC assembly inh -80
Cc1cc(NC(=O)CCCSc2nc(-c3ccco3)cc(C(F)(F)F)n2)no1	none
O=C(N/N=C\c1ccc([N+](=O)[O-])s1)c1cncc(Br)c1	PNC assembly inh -102.3 (no result: IMPase cell inh, ALOX15B inhib)
O=C(CCCCCN1C(=O)c2ccccc2C1=O)Nc1ccc2c(c1)OCCO2	none
COC(=O)CCC(=O)COc1ccccc1C#N	HPGD block 14µM

Screening data deposited in PubChem by National Center for Advancing Translational Sciences (NCATS).
